Measurements from PubChem BioAssay.
Active and inactive are the calls of the source.

Legend:
[1] = system: Human papillomavirus type 1a protein E7 (residues 44-93); experiment: HPV1a E7 fragment binders on microarrays, primary screen, biochemical, small-molecule microarray, residues 44-93, 635 nm fluorescence (AID 1108); settings: small-molecule microarray binding, fluorescence 635 nm; higher = more signal;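 further: E7 fragment applied at 1 µg/mL in TBST for 1 h at 4 C; score combines spot fluorescence with its signal to noise ratio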
[2] = modulators of HCV replicon luciferase signal, primary screen, HCV replication inhibitor project, Huh7 cells, luciferase reporter (AID 1109); settings: 48 h, higher = more signal;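 further: huh7 hepatoma cells harbouring a luciferase neomycin HCV replicon reporter; luciferase luminescence as measure of HCV replicon replication; test concentration not given here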
[3] = molecular target: Left-right determination factor 2 (Homo sapiens) (UniProt O00292); experiment: LEFTY2 binders on small-molecule microarrays, primary screen, biochemical, small-molecule microarray, 635 nm fluorescence scan (AID 1110); settings: LEFTY2 binding, higher = more signal
[4] = molecular target: Calmodulin-1 (Homo sapiens) (UniProt P0DP23); experiment: CALM1 binders on microarrays, EGTA buffer, profiling panel, biochemical, small-molecule microarray, Cy5-labelled CALM1 (AID 1111); settings: Cy5-CALM1 binding fluorescence, higher = more signal;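 further: labelled calmodulin applied in Tris saline Tween buffer holding calcium plus EGTA and DTT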
[5] = molecular target: Calmodulin-1 (Homo sapiens) (UniProt P0DP23); experiment: calcium-bound CALM1 binders on microarrays, profiling panel, artefact control for SMM control-protein annotation, biochemical, small-molecule microarray, Cy5-labelled CALM1, plus calcium (AID 1112); settings: Cy5-CALM1 binding fluorescence, higher = more signal;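 further: score merges spot fluorescence with signal to noise from triplicate slides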
[6] = small-molecule microarray binders of probe aWnt5a, primary screen, biochemical, biotinylated probe, 635/667 nm fluorescence (AID 1113); settings: higher = more signal;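 further: score merges 667 nm fluorescence intensity with signal-to-noise per printed feature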
[7] = small-molecule microarray binders of probe aShh, primary screen, biochemical, biotinylated probe, 635/667 nm fluorescence (AID 1114); settings: higher = more signal;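 further: probe is biotin-labelled aShh protein from a stem cell growth factor screen; measures binding of labelled protein to compounds printed on the slide; score merges feature fluorescence at 667 nm with signal-to-noise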
[8] = small-molecule microarray binders of probe aNog, primary screen, biochemical, biotinylated probe, 635/667 nm fluorescence (AID 1115); settings: higher = more signal;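 further: probe is biotinylated aNog protein used at 0.15 µg/mL for 1 h at 4 C; z-score combines 667 nm fluorescence of each spot with its signal to noise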
[9] = molecular target: Torsin-1A-interacting protein 1 (Homo sapiens) (UniProt Q5JTV8); experiment: LAP1 binders from COS7 cell lysate, primary screen, small-molecule microarray, 635/667 nm fluorescence (AID 1116); settings: COS7-hLAP1 lysate binding, 635 nm fluorescence, higher = more signal
[10] = molecular target: Alpha-bungarotoxin (Bungarus multicinctus) (UniProt P60615); experiment: alpha-bungarotoxin binders on microarray, profiling panel, artefact control for SMM control protein annotation, biochemical, small-molecule microarray, Alexa647 label, 635/667 nm fluorescence (AID 1117); settings: alpha-BTX-A647 binding fluorescence, higher = more signal
Albumin (Bos taurus) = Albumin (Bos taurus) (UniProt P02769); experiment: bovine serum albumin binders on microarray, profiling panel, artefact control for SMM control protein annotation, biochemical, small-molecule microarray, Alexa647 label, 635/667 nm fluorescence (AID 1118); settings: BSA-A647 binding, fluorescence 635 nm, higher = more signal;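 further: score merges 667 nm emission intensity and signal-to-noise per printed compound spot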
[11] = small-molecule microarray binders of probe aXIP, primary screen, biochemical, NeuroSMM set, 635/667 nm fluorescence (AID 1119); settings: higher = more signal, called active from +8 up or from −8 down;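 further: probe is the protein aXip251-270 applied at 1 µg/mL to compound-printed slides; binding of probe to printed compounds measured as 667 nm fluorescence plus signal to noise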
[12] = small-molecule binders of probe aNOTCH3, primary screen, biochemical, small-molecule microarray, 635/667 nm fluorescence (AID 1120); settings: higher = more signal;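 further: probe is a biotin-tagged antibody raised against NOTCH3 rather than NOTCH3 protein; score merges spot fluorescence near 667 nm with spot signal to noise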
[13] = small-molecule binders of probe aNOTCH2, primary screen, biochemical, small-molecule microarray, 635/667 nm fluorescence (AID 1121); settings: higher = more signal;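 further: score merges feature fluorescence read at 667 nm with its signal to noise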
[14] = molecular target: Carbonic anhydrase 2 (Homo sapiens) (UniProt P00918); experiment: CAII small-molecule binders, profiling panel, biochemical, small-molecule microarray, Alexa647-labelled CAII (AID 1122); settings: CAII-A647 binding fluorescence, higher = more signal
[15] = COS7 lysate on small-molecule microarray, probe aHis, 635 nm (AID 1123); settings: COS7 cell lysate, fluorescence, higher = more signal;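 further: z-score combines 667nm fluorescence intensity with signal-to-noise per printed compound spot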
[16] = compound binding in COS7 lysate, probe aLAP1, primary screen, cell lysate, small-molecule microarray (AID 1124); settings: probe aLAP1, fluorescence, higher = more signal;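 further: lysate comes from COS7 cells expressing LAP1 and is applied at 0.3 µg/mL; score merges spot fluorescence near 667 nm with signal-to-noise over triplicate slides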
Sam68 (KHDRBS1) = experiment: Sam68 small-molecule binders, primary screen, biochemical, small-molecule microarray, 635 nm fluorescence (AID 1125); settings: small-molecule microarray binding, higher = more signal;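 further: score merges 667 nm channel intensity with signal to noise over triplicate slides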
[17] = system: Chordin-like protein 2 (CHRDL2); experiment: CHRDL2 small-molecule binders, primary screen, biochemical, small-molecule microarray, 635 nm fluorescence (AID 1126); settings: small-molecule microarray binding, fluorescence 635 nm; higher = more signal;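 further: printed compound slides probed with Chrdl2 protein at 4 µg/mL for 1 h at 4 C; score merges 667 nm emission intensity with signal to noise over three replicate slides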
[18] = molecular target: Concanavalin-A (Canavalia ensiformis) (UniProt P02866); experiment: ConA small-molecule binders, primary screen, artefact control for SMM control protein annotation, biochemical, small-molecule microarray, Alexa647 label, 635 nm (AID 1127); settings: ConA-A647 binding fluorescence, higher = more signal;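 further: z combines 667 nm emission intensity with signal-to-noise across three replicate slides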
Chain of Concanavalin-A (Canavalia ensiformis) (P02866 whole entry, looked up): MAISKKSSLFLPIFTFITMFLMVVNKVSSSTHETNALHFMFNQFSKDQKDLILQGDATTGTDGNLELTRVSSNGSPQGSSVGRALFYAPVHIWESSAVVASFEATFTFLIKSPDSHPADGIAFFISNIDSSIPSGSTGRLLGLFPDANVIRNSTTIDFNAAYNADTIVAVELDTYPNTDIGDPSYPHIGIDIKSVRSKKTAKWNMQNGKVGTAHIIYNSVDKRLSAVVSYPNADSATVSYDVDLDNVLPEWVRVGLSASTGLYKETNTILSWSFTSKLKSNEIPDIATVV

Chain of Left-right determination factor 2 (Homo sapiens) (O00292 whole entry, looked up): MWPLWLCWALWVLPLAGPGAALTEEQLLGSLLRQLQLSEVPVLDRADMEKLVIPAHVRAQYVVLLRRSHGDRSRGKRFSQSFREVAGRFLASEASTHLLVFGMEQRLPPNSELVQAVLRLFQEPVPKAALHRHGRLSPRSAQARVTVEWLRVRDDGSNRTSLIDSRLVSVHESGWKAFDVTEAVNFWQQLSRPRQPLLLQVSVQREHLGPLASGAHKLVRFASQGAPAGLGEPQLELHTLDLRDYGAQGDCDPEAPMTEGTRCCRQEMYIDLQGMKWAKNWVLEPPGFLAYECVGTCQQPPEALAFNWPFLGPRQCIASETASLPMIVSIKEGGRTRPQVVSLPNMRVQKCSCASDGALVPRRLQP
Chain of Alpha-bungarotoxin (Bungarus multicinctus) (P60615 whole entry, looked up): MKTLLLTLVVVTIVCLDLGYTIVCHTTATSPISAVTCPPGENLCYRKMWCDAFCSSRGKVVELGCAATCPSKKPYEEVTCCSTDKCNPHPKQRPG
Chain of Albumin (Bos taurus) (P02769 whole entry, looked up): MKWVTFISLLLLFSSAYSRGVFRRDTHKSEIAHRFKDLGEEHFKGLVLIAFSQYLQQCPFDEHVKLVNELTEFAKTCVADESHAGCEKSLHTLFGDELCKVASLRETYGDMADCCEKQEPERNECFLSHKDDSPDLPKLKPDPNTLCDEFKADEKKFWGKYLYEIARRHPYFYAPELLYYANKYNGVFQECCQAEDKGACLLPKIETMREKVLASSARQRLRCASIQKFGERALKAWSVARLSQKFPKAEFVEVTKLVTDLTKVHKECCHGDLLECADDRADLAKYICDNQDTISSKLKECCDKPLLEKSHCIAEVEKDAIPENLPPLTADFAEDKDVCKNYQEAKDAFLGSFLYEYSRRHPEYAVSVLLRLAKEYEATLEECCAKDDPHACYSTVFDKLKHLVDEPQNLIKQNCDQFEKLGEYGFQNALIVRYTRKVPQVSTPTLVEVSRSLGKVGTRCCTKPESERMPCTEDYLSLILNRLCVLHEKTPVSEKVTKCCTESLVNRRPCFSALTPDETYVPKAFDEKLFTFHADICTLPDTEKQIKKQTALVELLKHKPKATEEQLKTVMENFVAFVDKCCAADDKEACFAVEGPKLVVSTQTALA
Chain of Torsin-1A-interacting protein 1 (Homo sapiens) (Q5JTV8 whole entry, looked up): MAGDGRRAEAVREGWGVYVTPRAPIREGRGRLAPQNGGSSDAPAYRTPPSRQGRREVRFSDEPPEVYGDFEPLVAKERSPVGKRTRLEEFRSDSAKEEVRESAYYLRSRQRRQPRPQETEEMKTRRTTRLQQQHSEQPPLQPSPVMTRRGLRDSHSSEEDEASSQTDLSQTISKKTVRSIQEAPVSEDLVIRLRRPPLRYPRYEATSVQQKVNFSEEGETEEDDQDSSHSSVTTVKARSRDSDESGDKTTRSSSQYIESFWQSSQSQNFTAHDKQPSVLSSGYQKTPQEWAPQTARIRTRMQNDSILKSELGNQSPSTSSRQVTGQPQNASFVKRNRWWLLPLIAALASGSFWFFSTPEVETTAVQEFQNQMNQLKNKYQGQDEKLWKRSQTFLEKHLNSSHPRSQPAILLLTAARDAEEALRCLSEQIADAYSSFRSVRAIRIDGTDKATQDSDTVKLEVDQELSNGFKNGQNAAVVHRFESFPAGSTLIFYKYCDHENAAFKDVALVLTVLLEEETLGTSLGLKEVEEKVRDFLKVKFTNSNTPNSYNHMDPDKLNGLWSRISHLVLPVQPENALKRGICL

## C=CCC(OC(C)=O)[C@@H]1[C@@H](N(Cc2ccc(-c3cccc(C(F)(F)F)c3)o2)C(=O)c2cccc3ccccc23)c2cc(OCCCO)ccc2N1C(=O)c1ccc2ccccc2c1 (stereo not given in full)
[1]
  composite z-score: -0.423
[2]
  z-score: 0.0329
[3]
  composite z-score: -0.382
[4]
  composite z-score: -0.34
[5]
  composite z-score: 0.17
[6]
  composite z-score: -0.108
[7]
  composite z-score: -0.0709
[8]
  composite z-score: 0.0649
[9]
  composite z-score: 0.49
[10]
  composite z-score: 0.108
Albumin (Bos taurus)
  composite z-score: -0.119
[11]
  composite Z-score: 0.115 (inactive)
[12]
  composite z-score: 0.147
[13]
  composite z-score: -0.12
[14]
  composite z-score: 0.0138
[15]
  composite z-score: 0.289
[16]
  composite z-score: -0.278
Sam68 (KHDRBS1)
  composite z-score: -0.351
[17]
  composite z-score: 0.31
[18]
  composite z-score: -0.0957

## O=C1O[C@@H](c2ccccc2)[C@@H](c2ccccc2)N2[C@@H](c3ccc(O)cc3)[C@]3(C(=O)Nc4ccc(C#CC5=CCCCC5)cc43)[C@@H](C(=O)N3CCCCCCC3)[C@H]12
[1]
  composite z-score: 1.38
[2]
  z-score: -1.46
[3]
  composite z-score: 0.455
[4]
  composite z-score: 1.61
[5]
  composite z-score: 0.485
[6]
  composite z-score: 0.654
[7]
  composite z-score: 2.04
[8]
  composite z-score: 2.52
[9]
  composite z-score: 3.16
[10]
  composite z-score: 2.25
Albumin (Bos taurus)
  composite z-score: 0.508
[11]
  composite Z-score: 2.78 (inactive)
[12]
  composite z-score: 1.24
[13]
  composite z-score: 0.276
[14]
  composite z-score: 0.589
[15]
  composite z-score: 2.97
[16]
  composite z-score: 1.85
Sam68 (KHDRBS1)
  composite z-score: 1.29
[17]
  composite z-score: 0.543
[18]
  composite z-score: 0.702

## O=C1OCCC=C[C@H]2OC34C=CCN(CCN5CCOCC5)C(=O)[C@H]3N(CCCO)C(=O)[C@@H]4C12 (stereo not given in full)
[1]
  composite z-score: -0.211
[2]
  z-score: -1.03
[3]
  composite z-score: -0.861
[4]
  composite z-score: -0.572
[5]
  composite z-score: -1.17
[6]
  composite z-score: -0.228
[7]
  composite z-score: -0.144
[8]
  composite z-score: -0.318
[9]
  composite z-score: -0.79
[10]
  composite z-score: -0.386
Albumin (Bos taurus)
  composite z-score: -0.444
[11]
  composite Z-score: 1.11 (inactive)
[12]
  composite z-score: -0.155
[13]
  composite z-score: -0.171
[14]
  composite z-score: 0.0003
[15]
  composite z-score: 1.2
[16]
  composite z-score: -0.0411
Sam68 (KHDRBS1)
  composite z-score: -0.119
[17]
  composite z-score: -0.794
[18]
  composite z-score: -0.112
